TDP1 block = TDP1 (human) enzyme inhibition. Q9NUW8. recombinant TDP1, AlphaScreen DNA substrate cleavage. Potency, µM (series often up to 130 µM), for inactives: at the highest dose activity change, negative = inhibition, hits mostly inhibitors. actives 0.28% (n = 350,000); note: nearly all actives have a fitted effect of over 40% in size
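E. coli-derived human Tdp1, 1 nM final. Cpd preinc 15 min RT; substrate 15 nM final, 5 min RT; AS bead mix 10 ug/ml final, 10 min RT. Signal loss = tyrosine-FITC cleavage. No-enzyme wells = max signal.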
DT40 TDP1 no CPT = qHTS for Inhibitors of human tyrosyl-DNA phosphodiesterase 1 (TDP1): qHTS in cells in absence of CPT; DT40 Tdp1-/- hTDP1 cells, no CPT, ATP luminescence, 48 h; Potency, µM (top dose mostly 46.2 µM), inactives show at the highest dose activity change, negative = growth inhibition, most hits filed as inhibitors; actives 15% (n = 420,000); AID 686978, 2013; note: nearly all actives have a fitted effect of over 55% in size
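DT40 Tdp1-/-;hTDP1 cells, no CPT (DMSO vehicle only), 400 cells/well; compounds pin-transferred; ≥48 hr, 37 °C; CellTiter-Glo 30 min RT dark, luminescence read.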
RORg inh = blocks mouse ROR gamma transcriptional activity; P51450; Drosophila S2 Gal4-RORgamma UAS-luciferase reporter, 20 h; Potency, µM (titrated, usually from 53.6 µM), for inactives: at the top dose activity change, negative = inhibition, actives largely listed as inhibitors; actives 5.4% (n = 310,000); AID 2551; note: nearly all actives have a fitted effect of over 60% in size
Target sequence (P51450 whole entry, looked up, the tested form may be a part): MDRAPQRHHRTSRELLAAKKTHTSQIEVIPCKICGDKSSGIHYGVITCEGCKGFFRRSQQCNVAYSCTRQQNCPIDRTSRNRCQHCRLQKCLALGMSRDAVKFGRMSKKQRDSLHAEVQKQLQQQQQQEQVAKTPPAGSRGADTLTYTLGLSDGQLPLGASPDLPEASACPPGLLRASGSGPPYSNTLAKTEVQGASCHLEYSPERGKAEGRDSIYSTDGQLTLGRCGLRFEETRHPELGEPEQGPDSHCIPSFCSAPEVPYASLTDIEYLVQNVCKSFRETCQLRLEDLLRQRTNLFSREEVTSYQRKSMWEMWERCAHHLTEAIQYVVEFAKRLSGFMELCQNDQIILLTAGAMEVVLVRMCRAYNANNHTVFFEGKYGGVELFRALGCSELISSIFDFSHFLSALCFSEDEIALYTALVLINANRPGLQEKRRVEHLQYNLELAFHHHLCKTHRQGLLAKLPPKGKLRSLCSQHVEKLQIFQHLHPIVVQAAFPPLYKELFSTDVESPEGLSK
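ROR gamma transcriptional activity was tracked as Gal4-UAS luciferase output in stably transfected Drosophila Schneider cells, with compound added 1 hr before 700 uM copper sulfate induction and a 20 hr ambient-temperature incubation.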
DT40 TDP1 CPT = growth inhibition of DT40 Tdp1-/-;hTDP1 cells with camptothecin (screen for TDP1 inhibitors). actives 12% (n = 420,000). Potency, µM (titrated, usually from 46.2 µM), inactives show at the top dose activity change, negative = growth inhibition, hits mostly inhibitors. chicken DT40 Tdp1-/-;hTDP1 cells + 20 nM CPT, ATP luminescence, 48 h; note: nearly all actives have a fitted effect of over 55% in size
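Chicken DT40 Tdp1-/- cells stably complemented with human TDP1 were seeded at 400 cells/well in medium containing 20 nM camptothecin, exposed to pin-transferred compounds, and grown at 37 °C for at least 48 hr. Viability was read as ATP luminescence.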
VP16 counter = Gal4-VP16 reporter inhibition counter-screen; Drosophila S2 Gal4-VP16 UAS-luciferase, luminescence, 20 h; Potency, µM (series often up to 53.6 µM), without a hit: at the highest dose activity, negative = inhibition, actives largely listed as inhibitors; actives 3.5% (n = 310,000);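 note: Gal4-VP16 expression switched on by copper sulfate through the metallothionein promoter; nearly all actives have a fitted effect of over 50% in size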
An asterisk follows results filed as active; ? = inconclusive; . = no result given. Only some compounds are listed: those with a hit (about 19% of all), similar ones and a draw of the others. Calls come from the whole dose curve; as a rule, active = well fitted curve in the direction sought with a large enough effect; inconclusive = small, poorly fitted or top-dose-only effect, or another doubt; inactive = no such curve, though single readings can be large; an effect the other way counts as inactive or inconclusive. % is set by controls: 0 for no effect and ±100 for the full control effect; potency is the fitted concentration of half-maximal effect.

SMILES | TDP1 block | DT40 TDP1 no CPT | RORg inh | DT40 TDP1 CPT | VP16 counter
C[C@H]1CN([C@@H](C)CO)S(=O)(=O)c2ccc(Br)cc2O[C@H]1CN(C)C(=O)CCN1CCCCC1 | . | 14.1% | . | 14.3% | .
COc1cc(NC(=O)c2cc(=O)[nH]c3ccc(S(=O)(=O)N4CCOCC4)cc23)cc(OC)c1 | 3.5% | -14.0% | . | -8.5% | .
c1ccn2cc(C34CC5CC(CC(C5)C3)C4)nc2c1 | 3.8% | 18.4µM* | 5.62µM* | ? | 22.4µM*
COc1cccc(-c2onc3ccc(C(=O)/C=C/N(C)C)cc23)c1 | . | 16.4µM* | 13.6% | ? | 5.6%
COc1ccc2c(c1)-c1nc(NC(=O)c3cccs3)sc1CC2 | 1.5% | ? | 8.91µM* | ? | ?
O=C(Nc1cccc(OC(F)(F)F)c1)c1cccc2c(-c3cccnc3)coc12 | . | 20.6µM* | . | 23.1µM* | .
COc1cc(OC)cc(C(=O)N2CCC(c3ccncc3)CC2)c1 | 0.5% | -12.1% | . | -17.9% | .
Cc1cc(C(=O)CSc2cccc[n+]2[O-])c(C)n1-c1ccc(OC(F)F)cc1 | 6.2% | ? | -39.6% | 20.6µM* | -6.3%
Cc1ccc(F)cc1S(=O)(=O)NCc1nc(N2CCCC2)c2cccc(C)c2n1 | . | 23.1µM* | . | ? | .
Nc1ccc(-c2cc3ccccc3oc2=O)cc1 | 2.8% | 0.3% | . | -7.7% | .
CCNC(=O)c1cc2ccccc2o1 | -5.3% | 6.6% | -8.1% | -4.4% | -2.0%
CCOC(=O)C1=C(c2ccccc2)N=c2s/c(=C\c3ccc(O)cc3)c(=O)n2C1c1cccs1 (stereo not given) | 4.0% | 16.4µM* | 39.4% | 11.6µM* | -12.7%
Cc1cccc(NC(=S)N(Cc2ccco2)C(C)c2cccs2)c1 (stereo not given) | 1.2% | ? | 14.1µM* | 29.1µM* | ?
O=C(c1ccc2ccccc2c1)C1CCCN(C(=O)c2noc3c2CCCC3)C1 (stereo not given) | 7.6% | ? | 8.7% | ? | -3.9%
COc1ccc(CNS(=O)(=O)CCNCc2ccco2)cc1 | . | -22.1% | . | 7.4% | .
CN(Cc1cccc(-n2cccn2)c1)Cc1cn(C)nc1-c1ccccc1F | 8.6% | ? | 14.4% | ? | 6.7%
CCN(CC)c1ccc(/C=N/NC(=S)NCc2ccc(OC)cc2)cc1 | 5.7% | ? | 0.891µM* | -16.9% | 1.41µM*
Cc1cc(C)c(CN2CCN(CCCn3ccc(NC(=O)OCc4ccccc4)nc3=O)CC2)c(C)c1 | . | 18.4µM* | . | 18.4µM* | .
Cc1sc(NC(=S)NC(=O)c2ccc(C(C)(C)C)cc2)c(C#N)c1C | 5.7% | -21.5% | 0.562µM* | ? | 11.2µM*
CN(Cc1ccc(OCC(O)CN2CCCCC2)cc1)Cc1ccnc2ccccc12 (stereo not given) | . | 4.61µM* | 7.08µM* | 9.2µM* | 6.31µM*
FC(F)(F)c1ccc(Oc2ccc(Cl)cc2Br)nc1 | 0.0% | -10.1% | -0.4% | ? | -19.6%
COc1ccc(N/C=C\C(=O)c2ccc3ccccc3c2)cc1 | . | -3.8% | -28.9% | -7.4% | 11.4%
CC(=O)c1cccc(NC(=O)c2cc(C)no2)c1 | 2.6% | -18.1% | 8.8% | -5.1% | -6.3%
CN(Cc1ccc(Cl)cc1)C(=O)COC(=O)CSc1ccc([N+](=O)[O-])cc1 | 5.9% | -12.0% | . | 4.8% | .
O=C(NC(=S)Nc1nc(-c2ccccc2)cs1)c1ccco1 | 6.2% | -29.0% | 3.55µM* | ? | ?
SMILES | TDP1 block | DT40 TDP1 no CPT | RORg inh | DT40 TDP1 CPT | VP16 counter
C/C(=N\NC(=O)COc1ccc(C#N)cc1)c1ccccc1OC(F)F | 8.1% | ? | 11.2µM* | -20.7% | 15.8µM*
COc1ccc(-c2csc3nc(-c4cccnc4)nc(N4CCC(C(N)=O)CC4)c23)cc1OC | 7.1% | ? | -38.4% | ? | -18.8%
Cn1c(/C(C#N)=C(\O)c2ccc(S(=O)(=O)N3CCCCC3)cc2)nc2ccccc21 | 6.4% | ? | 4.47µM* | ? | 10µM*
CC(C)Cc1cc(CN2CCC(CO)(Cc3cccc(C(F)(F)F)c3)CC2)[nH]n1 | -5.6% | ? | 4.47µM* | ? | ?
COc1ccc(C2/C=C\CN(C(=O)C3CC3)C(C)C(=O)N2Cc2ccc(F)cc2)cc1 (stereo not given) | 6.2% | . | 41.2% | . | 9.9%
CCOc1ccccc1CNC(=O)CCCN1C(=O)COc2ccc(C)cc21 | -7.6% | 18.4µM* | . | ? | .

Compound activity as filed in PubChem BioAssay.
